In PubChem BioAssay (NCATS) one finds Potency and activity change, negative = inhibition data, which are given here for 14 molecules.

Results filed as inconclusive are left out. Calls of active or inactive are those of the source. Unless noted, calls come from the whole dose curve. Numbered stars: 1 amine (or outer) side, 2 acyl side, 3 side chain; on linkers, the order of the positions; unused ones are H or OH. Bridge positions count the residues as written; N and C are the ends. Square brackets hold non-standard residues; d marks the D form. Peptide text beside a SMILES is read from it. * marks the point of attachment. ξ: configuration not given here. pTerphenylCO(4''-OnC5H11) = CCCCCOc1ccc(-c2ccc(-c3ccc(C(=O)*)cc3)cc2)cc1; ξOrn(4,5-diOH) = O=C(C(CC(O)C(O)N[*:3])N[*:1])[*:2]; ξhTyr(βξ-OH,γξ-OH) = NC(C(=O)O)C(O)C(O)c1ccc(O)cc1; ξPro(3ξ-OH,4ξ-Me) = CC1CNC(C(=O)O)C1O; Hyp = O=C(O)[CH]1C[CH](O)CN1

Assay [1] is described as follows: Primary qHTS for Huh7 cytotoxicity: counterscreen for inhibitors of MERS-S pseudotyped particle cell entry (AID 1479147). Note: potency is the fitted concentration of half-maximal effect. The conditions noted are these: outcome: dose series up to 57.1 µM unless noted. (qHTS replaces the single test concentration by a dilution series.)
The nature of assay [2]: Primary qHTS for inhibitors of MERS-S pseudo-typed particle cell entry (AID 1479149). For activity change, negative = inhibition: % is set by controls: 0 for no effect and ±100 for the full control effect. Note: nearly all actives have a fitted effect of over 60% in size. Note: potency is the fitted concentration of half-maximal effect. The conditions noted are these: outcome: dose series up to 57.1 µM unless noted.
The nature of assay [3]: Primary qHTS for Vero E6 cytotoxicity: counterscreen for inhibitors of SARS-S pseudo-typed particle cell entry (AID 1479150). The conditions noted are these: outcome: dose series up to 57.1 µM unless noted.
A short description of assay [4]: Primary qHTS for inhibitors of SARS-S pseudo-typed particle cell entry (AID 1479145). For activity change, negative = inhibition: % is set by controls: 0 for no effect and ±100 for the full control effect. Note: nearly all actives have a fitted effect of over 45% in size. Note: potency is the fitted concentration of half-maximal effect. The settings on record: outcome: dose series up to 57.1 µM unless noted.
Assay [5] in a line: Primary qHTS to identify inhibitors of SARS-CoV-2 cell entry (AID 1645846). Note: nearly all actives have a fitted effect of over 45% in size. Note: potency is the fitted concentration of half-maximal effect. The settings on record: SARS-CoV-2 pseudovirus cell entry assay, luminescence. In outline: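 Luminescence readout (Bright-Glo luciferase) 48 h after pseudoparticle addition. HEK293-ACE2 cells, 1500/well; compound pre-incubation 1 h; Normalized to spike PP and bald PP.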
The nature of assay [6]: Confirmatory qHTS for VERO E6 Cytotoxicity Assay: Counterscreen for SARS-CoV-2 CPE Assay (AID 1508605). Note: % is set by controls: 0 for no effect and ±100 for the full control effect; nearly all actives have a fitted effect of over 60% in size.
A short description of assay [7]: Cytotoxicity counterscreen for inhibitors of SARS-CoV-2 cell entry (AID 1645845). Note: nearly all actives have a fitted effect of over 50% in size. The conditions noted are these: outcome: dose series up to 57.1 µM unless noted. In outline:
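ATP-content luminescence (ATPLite 1step, 15 min RT) read after 48 h compound exposure of Expi293F cells stably expressing human ACE2; normalized to cells-only wells and media-only wells.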
For orientation: The purpose of a counterscreen is to sort out artefacts and off-target activity.

Assay [8] in a line: Confirmatory qHTS to identify inhibitors of SARS-CoV-2 cell entry (AID 1645844). Note: nearly all actives have a fitted effect of over 45% in size. Note: potency is the fitted concentration of half-maximal effect. In outline: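 Luminescence entry read-out after 48 h: spike-pseudotyped MLV particles (Wuhan-Hu-1, 19-aa C-terminal truncation) added to compound-pretreated (1 h) HEK293-ACE2 cells; Data were normalised to bald PP and spike PP wells.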
Assay [9] is described as follows: VSVG counterscreen qHTS to identify inhibitors of SARS-CoV-2 cell entry (AID 1645847). For activity change, negative = inhibition: % is set by controls: 0 for no effect and ±100 for the full control effect. Note: nearly all actives have a fitted effect of over 65% in size. Note: potency is the fitted concentration of half-maximal effect. The method in brief: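 HEK293-ACE2 cells (Expi293F stably expressing human ACE2) were pretreated with compound for 1 h at 37 °C, then infected with MLV-based VSV-G pseudotyped particles for 48 h. Luciferase luminescence was normalized to VSV-G PP and bald PP wells.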
Assay [10] is described as follows: qHTS Assay for Identifying Gametocytocidal Compounds (AID 743244; active = well fitted curve in the direction sought with a large enough effect; note: potency is the fitted concentration of half-maximal effect). The conditions noted are these: P. falciparum 3D7 stage III-V gametocytes, alamarBlue, 72 h. In outline: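 Fluorescence at Ex 525/Em 598 nm, recorded 24 h after alamarBlue addition, reports residual metabolic activity of 3D7 gametocytes (stages III–V) following 72 h compound exposure at 37 °C, 5% CO2.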

The mark [11] stands for this setting: activity change, negative = inhibition: at 57.1 µM (top of the series) unless noted, outcome: at 57.1 µM (top of the series) unless noted.

In the case of `CC(=O)O[C@H]1C[C@@H]2CC[C@@H]3[C@H](CC[C@@]4(C)[C@H]3C[C@H](N3CC[N+](C)(C)CC3)[C@@H]4OC(C)=O)[C@@]2(C)C[C@@H]1N1CC[N+](C)(C)CC1`, the Potency result in [1], in [2] and in [3] was “inactive” each time.

Consider `CO[C@H]1C[C@@H]2CC[C@@H](C)[C@@](O)(O2)C(=O)C(=O)N2CCCC[C@H]2C(=O)O[C@H]([C@@H](C)C[C@@H]2CC[C@@H](O)[C@H](OC)C2)CC(=O)[C@H](C)/C=C(\C)[C@@H](O)[C@@H](OC)C(=O)[C@H](C)C[C@H](C)/C=C/C=C/C=C/1C`, for which the Potency result in [4] and in [3] was “inactive” each time. The Potency in [5] (setting [11]) was 20 µM (active).

In the case of `Cc1cc(-c2ccc(N=Nc3ccc4c(S(=O)(=O)O)cc(S(=O)(=O)O)c(N)c4c3O)c(C)c2)ccc1N=Nc1ccc2c(S(=O)(=O)O)cc(S(=O)(=O)O)c(N)c2c1O`, the Potency entry in assay [4] and in assay [2] was “inactive” throughout. For the same molecule, the activity change, negative = inhibition in [5] (setting [11]) is -2.58%.

On to `Cn1nnnc1SCC1=C(C(=O)O)N2C(=O)[C@@H](NC(=O)[C@H](OC=O)c3ccccc3)[C@H]2SC1`, for which the Potency result in [1], in assay [2] and in [3] was “inactive” each time.

On to `OCCN1CCN(CC/C=C2/c3ccccc3Sc3ccc(Cl)cc32)CC1`, for which, in assay [1], the Potency was 22.4 µM (active).

On to `CCCCCOc1ccc(-c2ccc(-c3ccc(C(=O)NC4CC(O)C(O)NC(=O)C5C(O)C(C)CN5C(=O)C(C(C)O)NC(=O)C(C(O)C(O)c5ccc(O)cc5)NC(=O)C5CC(O)CN5C(=O)C(C(C)O)NC4=O)cc3)cc2)cc1` (stereo not drawn) ({pTerphenylCO(4''-OnC5H11)}-[ξOrn(4,5-diOH)]T[Hyp][ξhTyr(βξ-OH,γξ-OH)]T[ξPro(3ξ-OH,4ξ-Me)]; lactam 1-C; configuration not given here), for which the Potency result in [1], in assay [3] and in assay [6] was “inactive” in each case. For the same molecule, in [2], the Potency was 11.2 µM (active).

`CCCCCCCCC=CCCCCCCCC(=O)NCCOC(=O)CC(C(=O)O)S(=O)(=O)O` (stereo unspecified): the Potency result in assay [4], in [3] and in assay [7] was “inactive” each time.

As for `CN(C)C(=O)c1cc2cnc(Nc3ccc(N4CCNCC4)cn3)nc2n1C1CCCC1`, the Potency result in assay [1], in assay [2], in assay [3], in [8], in assay [7] and in [9] was “inactive” throughout. Also, the activity change, negative = inhibition is -19.2% in [5] (at 27.1 µM (top of the series)) and -45.9% in assay [5] (at 57.1 µM (top of the series)).

Regarding `CCOc1nc2cccc(C(=O)OC(C)OC(=O)OC3CCCCC3)c2n1Cc1ccc(-c2ccccc2-c2nn[nH]n2)cc1` (stereo unspecified), the Potency entry in assay [1], in [2], in assay [3] and in assay [7] was “inactive” throughout. For the same molecule, the Potency in assay [8] was 2.41 µM (active); in assay [9] it was 0.429 µM (active).

Turning to `C(=C\c1ccncc1)/c1ccccc1`, the Potency result in assay [4], in [3] and in assay [5] (setting [11]) was “inactive” throughout.

For the molecule `NC(N)=NCC1COC2(CCCCC2)O1` (stereo unspecified), the Potency result in assay [1], in [2] and in assay [3] was “inactive” in each case.

Consider `COc1ccc2c(c1)OC(C)(C)C(c1ccccc1)C2c1ccc(OCCN2CCCC2)cc1` (stereo unspecified), for which the Potency result in [4], in [3] and in assay [7] was “inactive” each time. The Potency in assay [5] (setting [11]) was 15.8 µM (active).

Take `CC[C@]12C=CCN3CC[C@@]4(c5cc([C@@]6(C(=O)OC)CC7C[C@@H](C(C)(F)F)CN(Cc8c6[nH]c6ccccc86)C7)c(OC)cc5N(C)[C@H]4[C@@](O)(C(=O)OC)[C@@H]1OC(C)=O)[C@@H]32` (stereo partly specified): in [1], the Potency entry is “inactive”.

For `CO[C@H](C(=O)[C@@H](O)[C@@H](C)O)C1Cc2cc3cc(O[C@H]4C[C@@H](O[C@H]5C[C@@H](O)[C@H](O)[C@@H](C)O5)[C@@H](O)[C@@H](C)O4)c(C)c(O)c3c(O)c2C(=O)[C@H]1O[C@H]1C[C@@H](O[C@H]2C[C@@H](O[C@H]3C[C@](C)(O)[C@H](O)[C@@H](C)O3)[C@H](O)[C@@H](C)O2)[C@H](O)[C@@H](C)O1` (stereo partly specified), the Potency was 0.833 µM (active) in assay [10], 3.55 µM (active) in assay [4], 0.171 µM (active) in assay [8] and 0.152 µM (active) in [9]. Moreover, the Potency result in [7] is “inactive”. Besides, in assay [5] (setting [11]), the activity change, negative = inhibition is -92.7%.
